Source: PubChem BioAssay
DRD3 antagonist: antagonists of human D3 dopamine receptor; max response, negative = inhibition, %; D3R cells, DiscoveRx beta-arrestin luminescence, antagonist mode; active compounds read low; P35462; hit rate 2.5% among 360,000; in the data active = max response below about -50%; note: % is set by controls: 0 for no effect and ±100 for the full control effect
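Cells expressing the human receptor were seeded at 1500 cells/well, incubated overnight at 37 degrees C in 5% CO2, then exposed to library compounds with dopamine controls for 90 minutes at 37 degrees C before luminescent detection.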
LDHA block: inhibitors of human lactate dehydrogenase A; P00338; purified LDHA, NADH/diaphorase-resazurin fluorescence; active compounds read low; activity change, % (values are at about 110 or 230 µM); hit rate 0.15% among 480,000; AID 1347041; in the data active = activity change below about -30%;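 note: plate controls were DMSO wells for no effect and wells without enzyme for full effect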
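Enzyme activity of human lactate dehydrogenase 5 (2 nM; 0.06 mM NADH, 0.2 mM pyruvate, 5 min, RT) is measured via a resazurin/diaphorase fluorescence readout of residual NADH.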
PI5P4Ka inh: PI5P4K alpha (human) kinase inhibition | P48426 | max response, % | hit rate 1.2% among 330,000 | PI5P4Kalpha enzyme, ADP-Glo luminescence, 60 min; active compounds read low; active = max response of -50% or lower; note: value at the top dose of about 77 µM; % is set by controls: 0 for no effect and ±100 for the full control effect
Target sequence (P48426 whole entry, looked up): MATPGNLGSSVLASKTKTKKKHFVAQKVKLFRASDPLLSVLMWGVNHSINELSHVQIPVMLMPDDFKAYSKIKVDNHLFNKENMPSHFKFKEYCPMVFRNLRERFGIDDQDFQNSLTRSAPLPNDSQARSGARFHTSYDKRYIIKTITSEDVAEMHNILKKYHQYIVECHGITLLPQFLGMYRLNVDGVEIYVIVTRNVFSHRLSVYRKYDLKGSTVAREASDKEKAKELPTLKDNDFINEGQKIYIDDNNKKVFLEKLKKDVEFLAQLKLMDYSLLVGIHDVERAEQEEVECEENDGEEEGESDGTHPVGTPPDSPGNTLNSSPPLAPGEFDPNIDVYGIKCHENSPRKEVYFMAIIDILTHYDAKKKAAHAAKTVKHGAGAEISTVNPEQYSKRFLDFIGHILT
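Controls without substrate or without enzyme flank wells where PI5P4Kalpha converts substrate using 5 microM ATP (final). Incubation lasts 60 minutes at room temperature; ADP formed is read by ADP-Glo luminescence.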
PI4K2A inh: blocks human PI4K2A kinase activity; purified PI4K2A, ADP-Glo luminescence, 1 h; active compounds read low; activity change, negative = inhibition, % at 76.9 µM; hit rate 0.13% among 420,000; in the data active = activity change below about -50%;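 note: -100% = wells without enzyme as full effect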
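In this quantitative HTS, ADP production by PI4K2A was quantified luminescently after 1 h at ambient temperature; 100 microM adenosine served as plate-quality control.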
D3 ag: agonists of human D3 dopamine receptor; P35462; D3R DiscoveRx beta-arrestin cells, luminescence, 90 min; max activation, %; hit rate 0.58% among 410,000; AID 652048; in the data active = max activation above about 30%; note: 0% is about no effect
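Agonist-mode cell screen: cells plated at 1500/well and incubated overnight at 37 °C, then exposed to library compounds for 90 min at 37 °C. Detection reagent was added for 30–60 min at room temperature, and luminescence was read.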
An asterisk follows results filed as active; x = no result shown. A selection: hits, their analogues and other compounds. The true share with any hit is near 3.3%.

SMILES | DRD3 antagonist | LDHA block | PI5P4Ka inh | PI4K2A inh | D3 ag
CC(C)CN(c1ccccc1)S(=O)(=O)c1nnc(NC(=O)c2ccco2)s1 | -86.4* | -4.5 | -13.1 | 0.8 | -20.5
O=C(Nc1nnc(C2CC2)s1)C1Cc2ccccc2CN1S(=O)(=O)c1cccs1 (configuration not stated) | 0.0 | 5.1 | -60.0* | -16.2 | -1.4
OC(COCc1ccccc1)CN1CCc2ccccc2C1 (configuration not stated) | -64.9* | 0.6 | -7.1 | 0.0 | -10.6
CCc1nc2ccc(C(=O)NCCCN3CCCC3=O)cn2c1N(CC)C(C)=O | -55.9* | 1.5 | -8.3 | -0.4 | -4.7
Cc1cccc(C)c1NC(=O)CNC(=O)c1nccnc1N | x | 12.3 | x | x | x
COc1cc(/C=C(/C#N)c2nc3ccc(C)cc3[nH]2)cc(OC)c1O | x | 7.1 | x | x | x
CC1=C(c2ccc(C)cc2)S(=O)(=O)NC1=NCCCN1CCN(c2ccc(F)cc2)CC1 | x | -5.3 | x | 0.4 | -37.3
COc1ccc(OC)c(C(=O)NC2CCCC2)c1 | x | -0.6 | x | x | x
CS(=O)(=O)Oc1ccc2c(=O)c(-c3ccc(Cl)cc3)coc2c1 | x | 6.8 | x | x | x
Cc1nnc(SCC(=O)N2CCN(c3ncccn3)CC2)n1C1CC1 | x | 0.2 | x | x | x
COc1cc(C(=O)NCC(c2ccco2)N(C)C)cc(OC)c1OC (configuration not stated) | 2.7 | -2.4 | -6.5 | 5.3 | -7.9
Cc1ccc(Nc2nnc(SCC(=O)N3CCOCC3)s2)c(C)c1 | x | -5.3 | x | x | x
Cc1ccc(NC(=O)CN2CCC(C(=O)c3ccc4c(c3)OCCO4)CC2)cc1 | -51.8* | -7.5 | -2.3 | -0.3 | -3.9
COCc1ccc(CNC(=O)Cc2cccs2)cc1 | x | 9.4 | x | x | x
O=C(CSc1nc2ccccc2o1)N/N=C/c1ccc(O)c(O)c1 | -21.2 | 5.3 | -89.3* | -6.6 | 5.3
O=C(CSC(=S)N1CCCC1)N/N=C/c1c(O)[nH]c(=S)[nH]c1=O | 15.0 | 2.1 | -51.1* | -1.1 | 4.6
OC(CNCC(O)COc1ccccc1)COc1ccccc1 (configuration not stated) | x | -12.4 | x | x | x
CCc1nnc(NS(=O)(=O)c2ccc(NC(=S)NC(=O)/C=C/c3ccc(OC)cc3)cc2)s1 | -72.8* | -9.8 | -9.9 | 3.6 | -30.5
O=C(CSc1nc2cc(Cl)ccc2s1)NC(c1ccccc1)c1ccccc1 | x | -0.8 | x | x | x
CCC12CN(S(=O)(=O)c3ccc(C)cc3)CC(CC)(CN(S(=O)(=O)c3ccc(C)cc3)C1)C2=O | -15.9 | -1.6 | x | 5.4 | -4.0
CC(C)COc1ccc(C(=O)Nc2ccc(N3CCN(S(C)(=O)=O)CC3)cc2)cc1 | x | -34.9* | x | x | x
Cc1c(C#N)c(O)[nH]c(=O)c1N=Nc1ccc(Br)cc1C(=O)O | 8.8 | 16.3 | -58.6* | -5.8 | -0.9
O=C(NCCN1CCN(c2ccccc2)CC1)C1CCN(S(=O)(=O)c2cccs2)CC1 | -27.1 | -5.1 | -5.9 | 4.4 | 45.7*
COc1ccc2cc(CCNC(=O)c3ccco3)c(=O)[nH]c2c1 | 14.8 | 0.8 | 3.3 | -1.2 | -1.4
O=C(NCCc1ccccc1)C1COc2ccccc2O1 (configuration not stated) | -3.0 | 1.9 | 5.3 | 0.0 | -5.6
SMILES | DRD3 antagonist | LDHA block | PI5P4Ka inh | PI4K2A inh | D3 ag
CCS(=O)(=O)N1CCC(C(=O)NCc2cccnc2)CC1 | 4.7 | -1.0 | x | 1.0 | 2.7
O=C(CNC(=O)Cn1ccc2ccccc2c1=O)NCCCN1CCN(c2cccc(Cl)c2)CC1 | -75.0* | 1.3 | -1.1 | -4.6 | -1.1
Oc1c(Cl)cc(Cl)c2cccnc12 | -61.4* | 6.0 | -18.6 | -7.1 | -7.9
CCOc1ccc(NC(=O)CN(C)C(=O)c2ccc(N3CCCCC3)c([N+](=O)[O-])c2)cc1OCC | 7.7 | -3.0 | 0.3 | 2.2 | -0.3
CS/C(N)=N/N=C/c1ccc([N+](=O)[O-])cc1 | -50.7* | -11.1 | -8.4 | 1.4 | -0.5
Cc1nn(Cc2ccccc2Cl)c2sc(C(=O)Nc3nccs3)cc12 | -9.1 | -0.2 | 0.1 | -4.8 | 31.8*
Cc1csc(/C(C#N)=C\C2=Cc3cc(Cl)ccc3OC2)n1 | x | -1.2 | x | x | x
